Source: PubChem BioAssay
Compounds with a hit are over-represented: about 2.4% of the library has one in this group of screens.
Mcl1 Noxa PPI – disrupts binding of human Mcl-1 to Noxa peptide; Q07820; TR-FRET Mcl-1/Noxa peptide binding, 2 h; inhibition, % at 21.7 µM; 220,000 compounds, 1.5% hits;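 active means compounds that cut the protein-peptide binding signal by more than 50% relative to plate controls in a single-dose test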;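 further: His-tagged Mcl-1 with rhodamine Noxa BH3 peptide and terbium anti-His antibody; 0% = Mcl-1 plus Noxa peptide wells and 100% = peptide-only wells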
Target sequence (Q07820 whole entry, looked up): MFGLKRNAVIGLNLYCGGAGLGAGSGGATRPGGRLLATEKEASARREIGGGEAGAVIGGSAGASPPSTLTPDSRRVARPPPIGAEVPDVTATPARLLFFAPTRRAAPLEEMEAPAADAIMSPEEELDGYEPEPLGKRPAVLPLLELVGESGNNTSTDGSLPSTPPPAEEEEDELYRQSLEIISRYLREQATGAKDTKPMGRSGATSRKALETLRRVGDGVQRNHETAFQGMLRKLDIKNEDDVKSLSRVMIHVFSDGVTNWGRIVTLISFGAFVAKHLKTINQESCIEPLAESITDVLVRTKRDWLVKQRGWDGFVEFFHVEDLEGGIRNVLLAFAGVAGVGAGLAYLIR
zVAD death inh – L929 zVAD cell death inhibition. viability rescue, % at 10 µM. L929 zVAD necroptosis rescue, ATP luminescence, 24 h; with zVAD 60 µM. 220,000 compounds, 0.38% hits;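 active means activation, scaled between plate controls, above about 75%, limit read from the data; inactive means activation under that limit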;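 further: 0% = zVAD with DMSO and 100% = DMSO alone without zVAD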
Mcl1-Bid inh – Mcl-1/Bid interaction inhibition; Q07820; TR-FRET Mcl-1/Bid-Dy647 peptide binding, 1536-well; inhibition, % at 21.7 µM; 220,000 compounds, 0.97% hits;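 active means compounds that cut the binding signal by more than half at the single screening dose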;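 further: His-tagged Mcl-1 with europium anti-His antibody binding Bid BH3 peptide; 0% = Mcl-1 plus peptide wells and 100% = peptide-only wells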
Bim-Mcl-1 – inhibitors of Bim-Mcl-1 interaction, human | AID 1009 | 190,000 compounds, 0.1% hits | inhibition, % at 10 µM | Bead-based flow cytometry, Bim peptide-Mcl-1 binding; in the data active means inhibition above about 40%;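 further: 0% = no compound tracer wells and 100% = peptide blocker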
TNF necrop inh – inhibitors of TNF-alpha induced necroptosis in Jurkat FADD-/- cells; Jurkat FADD-/- TNF necroptosis rescue, ATP luminescence, 24 h; 0 = TNF only, 100 = no-TNF cells; activation (protection from cell death), % at 10 µM; 220,000 compounds, 0.068% hits; AID 463075;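 active means activation, meaning protection from cell death, of at least 50% relative to plate controls; inactive means activation below 50%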;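 further: necroptosis triggered by 40 ng/mL TNF-alpha added together with compound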
MCL1 BIM primary – MCL1-BIM-BH3 interaction inhibition (human); AID 2057; Q07820; inhibition, % at 10.9 µM; 320,000 compounds, 0.68% hits; GST-MCL1 / FITC-Bim-BH3 fluorescence polarization;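 active means inhibition above the mean inhibition of all tested compounds plus 3 SD, set per campaign, cut at about 40% in these data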;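 further: 0% = DMSO wells and 100% = unlabeled Bim-BH3 peptide control; higher means more loss of mP so more displacement of Bim peptide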
zVAD death conf – confirmed blocker of zVAD induced death in L929 cells; activation (protection from necroptosis), % at 10 µM; shares compounds with zVAD death inh; L929 zVAD-induced necroptosis rescue, ATP luminescence, 24 h; 760 compounds, 16% hits;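 active means mean protection from necroptosis of at least 50% over duplicate tests; inactive means mean protection below 50%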;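 further: 0% = cells with zVAD alone and 100% = vehicle cells without zVAD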
An asterisk follows results filed as active; . = no result shown.

SMILES | Mcl1 Noxa PPI | zVAD death inh | Mcl1-Bid inh | Bim-Mcl-1 | TNF necrop inh | MCL1 BIM primary | zVAD death conf
CC1CCCC(NC(=O)CCNS(=O)(=O)c2ccc(Br)cc2)C1C (stereo not given) | -6.1 | 77.3* | -10.7 | 0.0 | 0.7 | 0.2 | 6.6
COC(=O)c1ccc(COc2ccc(/C=N/Nc3cccc(C(=O)O)c3)cc2)cc1 | 37.1 | 0.8 | -16.1 | . | -0.8 | 8.3 | .
COc1cc(-c2n[nH]c(=S)n2-c2ccc(Br)cc2)cc(OC)c1OC | . | . | . | . | . | -28.3 | .
O=C(Nc1ccc(Cl)c(Cl)c1)N1N=CCC1c1ccccc1 (stereo not given) | 10.3 | 79.5* | 8.0 | 0.0 | 96.6* | . | 11.4
CCOc1ccc(NC(=O)Nc2cccc(C(=O)O)c2)cc1 | 1.6 | 0.6 | 0.2 | -3.0 | -4.1 | -6.2 | .
Cc1cc(=O)n2[nH]c(-c3ccc(F)cc3)cc2n1 | 6.1 | 1.9 | -19.3 | -4.0 | -0.5 | -5.9 | .
Cc1cc(C)c2c(NC(=S)NC(=O)c3ccccc3)n[nH]c2n1 | 10.7 | 0.6 | -19.7 | -1.0 | 0.0 | 5.2 | .
COc1ccc(N(CC(=O)NCCSCc2ccco2)S(=O)(=O)c2ccccc2)cc1Cl | . | . | . | . | . | 0.1 | .
C=CCn1c(SCc2ccc(C#N)cc2)nnc1-c1ccccc1 | -5.3 | -0.4 | -31.9 | -73.0 | -1.2 | -2.1 | .
O=C(C1=NNCC1c1ccccc1)C1CO1 (stereo not given) | 11.6 | 98.5* | -21.4 | -4.0 | 90.5* | . | 90.3*
CS(=O)(=O)c1ccc2nc(NC(=O)Cc3ccccc3)sc2c1 | 12.2 | 76.1* | 6.2 | -6.0 | 8.0 | 2.2 | 21.8
O=C(CN1C(=O)C2C3C=CC(C4CC34)C2C1=O)Nc1cnc2ccccc2c1 (stereo not given) | -0.2 | 75.3* | -9.0 | -3.0 | 5.2 | 3.9 | 0.4
O=[N+]([O-])c1cc(-c2nnc(Nc3ccccc3)c3ccccc23)ccc1N1CCOCC1 | -1.3 | 98.5* | -4.0 | 0.0 | 1.3 | 6.9 | 36.0
Cc1ccc(NC(=O)COc2ccc(-c3nnco3)cc2)cc1S(=O)(=O)N1CCOCC1 | 1.4 | 78.4* | 7.1 | -3.0 | -0.1 | -3.0 | 2.5
Clc1ncc(CSc2ccccc2)s1 | 1.1 | 90.6* | -34.1 | 1.0 | 17.9 | -8.6 | 49.9
COc1ccc(CN(C)C(=O)c2cccc(S(=O)(=O)N3CCc4ccccc43)c2)c(OC)c1 | . | . | . | . | . | 0.5 | .
COc1cc(/C=C2\Oc3cc(O)ccc3C2=O)ccc1O | 35.6 | 75.5* | -83.4 | . | -2.8 | 2.0 | 26.5
Cc1cccnc1NC(=O)Nc1ccc(F)cc1 | 2.7 | 81.9* | 9.4 | -3.0 | -0.5 | -2.8 | 3.1
O=C(NCCS(=O)(=O)N1CCC2(CC1)OCCO2)c1ccccc1 | . | . | . | . | . | -1.8 | .
COc1ccc(/C=N/NC(=O)c2ccncc2)cc1[N+](=O)[O-] | 0.2 | 1.6 | -5.2 | 0.0 | 1.1 | 8.5 | .
CC(C)C(=O)Nc1nc2ccc(S(C)(=O)=O)cc2s1 | -18.2 | 84.0* | -2.9 | 1.0 | -10.1 | 1.8 | 9.2
Cc1ccsc1C(=O)N1CCCC(N2CCN(c3cccc(Cl)c3)CC2)C1 (stereo not given) | . | . | . | . | . | 3.1 | .
CCN(CC)CCCNC(=O)c1cc2c(=O)n(C)c3ccccc3c2n1C | 32.4 | 77.3* | -16.6 | 0.0 | 3.7 | 0.9 | 33.1
O=C(Nc1nccs1)c1ccc(CSc2nnnn2-c2ccccc2)cc1 | 12.3 | 87.3* | -20.8 | 14.0 | 14.4 | 0.9 | 89.3*
COc1ccc2oc(C(=O)OCC(=O)N3CCN(S(=O)(=O)c4ccccc4)CC3)c(C)c2c1 | . | . | . | . | . | -8.5 | .
SMILES | Mcl1 Noxa PPI | zVAD death inh | Mcl1-Bid inh | Bim-Mcl-1 | TNF necrop inh | MCL1 BIM primary | zVAD death conf
Cc1ccc(S(=O)(=O)CC(CN2CCCCC2)N2CCCCC2)cc1 (stereo not given) | 3.7 | 80.8* | -3.1 | 0.0 | 10.4 | . | 21.5
Cn1c2c(c(=O)n(C)c1=O)C(NC(=O)C(C)(C)C)(C(F)(F)F)C(=O)N2 (stereo not given) | 2.1 | 0.4 | -2.8 | -1.0 | 0.6 | 0.4 | .
CCCC(=O)n1nc(-c2cccnc2)nc1NCc1ccc(OC)cc1 | 5.9 | 79.6* | -4.0 | -2.0 | 2.5 | . | 0.2
COc1ccc2nc(NC(C)=O)sc2c1 | -7.0 | 63.7 | -7.1 | 0.0 | -0.6 | -2.1 | .
C=CCOc1ccc(/C=C/C(C)=N\O)cc1 | -7.5 | 78.9* | -25.0 | -2.0 | 1.2 | 1.9 | 10.1
Cc1ccc(C(=O)NCCNC(=O)c2ccc(F)cc2)cn1 | . | . | . | . | . | 13.2 | .
COc1ccccc1C(=O)n1nc(-c2cccnc2)nc1NCc1ccccc1 | 6.4 | 76.9* | -28.8 | -1.0 | 0.9 | . | 15.8
CCN(CC)CCNC(=O)c1cc2c(=O)n(C)c3ccccc3c2n1C | 29.6 | 77.2* | -9.1 | -1.0 | 4.5 | -0.2 | 19.7
CCOc1ccc(N2CC(C(=O)Nc3ccc(S(=O)(=O)NCC4CCCO4)cc3)CC2=O)cc1 (stereo not given) | . | . | . | . | . | -4.1 | .
CCOc1ccc(S(=O)(=O)NCCC(=O)NCCOc2ccccc2)cc1 | . | . | . | . | . | -3.5 | .
O=C(Nc1nccs1)C1CCCN1/C=C/C(=O)C(F)(F)F (stereo not given) | . | . | . | . | . | -4.6 | .
O=C(Nc1ccccc1)N1N=CCC1c1ccccc1 (stereo not given) | -2.9 | 84.9* | -13.7 | 0.0 | 94.6* | . | 48.5
Cc1cc(N/N=C/c2ccncc2)nc2ccccc12 | 8.0 | 81.2* | -10.5 | 3.0 | 50.4* | . | 77.1*
Cc1cc(C(C)(C)C)ccc1OCC(=O)N/N=C\c1c(C)n(C)n(-c2ccccc2)c1=O | . | . | . | . | . | 3.0 | .
O=C(CSc1nc2ccc(Cl)cc2[nH]1)N1CCN(C(=O)c2ccco2)CC1 | 57.1* | 85.3* | -8.6 | 21.0 | 2.4 | 1.7 | 48.5
COCCCn1c(=O)c2sccc2n2c(CCCC(=O)NCc3ccc(F)cc3)nnc12 | . | . | . | . | . | -0.7 | .
COc1cccc(CNC(=O)COC(=O)CCc2cc(OC)c(OC)c(OC)c2)c1 | . | . | . | . | . | -9.2 | .
Cc1cccc2[nH]c(-c3ccc(NC(=O)c4ccco4)cc3)nc12 | 6.6 | 83.6* | -6.8 | 0.0 | 0.4 | 6.6 | 1.6
CCn1nccc1C(=O)Nc1nccs1 | 15.9 | 85.3* | -20.1 | -1.0 | 3.6 | 0.6 | 37.4
CCOC(=O)c1cccc(NC(=O)Nc2ccc(OCC)cc2)c1 | 7.7 | 75.8* | -1.4 | 2.0 | -1.7 | -3.9 | 1.9
COc1ccc(C(=O)Nc2nccs2)cc1OC | 16.7 | 80.1* | -13.5 | 0.0 | 29.7 | 3.6 | 46.2
CCCN(CCC)CCCNC(=O)c1cc2c(=O)n(C)c3ccccc3c2n1C | 21.6 | 79.5* | -16.7 | -1.0 | 3.5 | -0.1 | 35.8
O=C(CSc1nc2ccc(Cl)cc2[nH]1)c1ccc2c(c1)OCO2 | 26.0 | 0.8 | 2.6 | -3.0 | -3.3 | 3.4 | .
c1cc(Nc2ncnc3sc4c(c23)CCC4)ccn1 | 1.8 | 0.2 | -23.1 | 1.0 | -0.8 | 1.5 | .
Cc1ccc(NC(=O)CC2CCCC2)c(Br)c1 | . | . | . | . | . | -5.2 | .
CCCCc1[nH]c(=O)c(C#N)c2c1CSC(C)(C)C2 | 5.8 | 75.1* | -10.1 | -4.0 | -1.5 | 8.2 | 33.9
